# Compounds with a hit are over-represented: about 3.4% of the library has one in this group of screens.
# PKM2 activator – qHTS Assay for Activators of Human Muscle isoform 2 Pyruvate Kinase | purified PKM2, Kinase-Glo ATP luminescence, activation; response scale: 0% is enzyme alone, no compound | Potency, µM (highest dose often 57.5 µM), for the others: at the highest dose activation, actives largely listed as activators | 260,000 compounds, 0.34% hits | AID 1631, 2009; note: % is set by controls: 0 for no effect and ±100 for the full control effect; nearly all actives have a fitted effect of over 55% in size
#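 hPK-M2, >95% pure; 0.1 mM ADP / 0.5 mM PEP final; imidazole pH7.2 buffer w/ 7 mM MgCl2, 50 mM KCl; 1 h RT; Kinase-Glo lum. Intermediate enzyme activity for dual inhibitor/activator qHTS.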
# KAT2A inh – qHTS Assay for Inhibitors of GCN5L2. Histone acetyltransferase KAT2A (Homo sapiens), Q92830. GCN5L2 HAT assay, ThioGlo1 CoA-SH fluorescence. Potency, µM (top dose mostly 58.9 µM), for inactives: top-dose activity change, negative = inhibition, usual class: inhibitors. 390,000 compounds, 0.21% hits. AID 504327, 2011; note: % is set by controls: 0 for no effect and ±100 for the full control effect
#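 GCN5L2 (20nM final) in 50mM HEPES, 0.1mM EDTA pH 7.5, 0.01% Tween-20 was preincubated 15 min at room temperature with compound, then given ThioGlo1 (50uM), H3(1-25) peptide (75uM) and acetyl-CoA (70uM); CoA-thiol fluorescence (Ex340/Em540) was read at 0 and 20 min.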
# PLK1 PBD inh – qHTS for Inhibitors of PLK1-PDB (polo-like kinase 1 - polo-box domain): Primary Screen; Potency, µM, inactives show max response, negative = inhibition, actives largely listed as inhibitors; Plk1 PBD binding of FITC phosphopeptide, fluorescence polarization; 360,000 compounds, 2.8% hits; note: series mostly up to about 57 µM; % is set by controls: 0 for no effect and ±100 for the full control effect; nearly all actives have a fitted effect of over 65% in size
# Target sequence (P53350 whole entry, looked up, the tested form may be a part): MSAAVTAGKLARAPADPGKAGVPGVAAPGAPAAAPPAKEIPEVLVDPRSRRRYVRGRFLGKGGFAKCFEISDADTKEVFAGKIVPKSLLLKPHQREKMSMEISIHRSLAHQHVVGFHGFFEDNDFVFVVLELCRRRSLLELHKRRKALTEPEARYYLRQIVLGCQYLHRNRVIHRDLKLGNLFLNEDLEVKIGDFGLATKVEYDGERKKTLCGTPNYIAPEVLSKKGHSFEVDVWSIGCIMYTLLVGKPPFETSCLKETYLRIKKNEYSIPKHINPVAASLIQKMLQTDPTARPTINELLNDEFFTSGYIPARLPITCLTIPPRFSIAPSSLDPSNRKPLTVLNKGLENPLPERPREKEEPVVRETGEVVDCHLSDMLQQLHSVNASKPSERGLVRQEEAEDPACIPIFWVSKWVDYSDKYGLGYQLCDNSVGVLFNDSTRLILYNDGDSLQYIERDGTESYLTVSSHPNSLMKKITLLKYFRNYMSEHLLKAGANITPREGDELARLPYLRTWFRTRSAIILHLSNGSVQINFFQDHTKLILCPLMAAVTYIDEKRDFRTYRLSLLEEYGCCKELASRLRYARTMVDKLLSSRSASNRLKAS
# Mito fusion yeast – qHTS Assay for Small Molecule Inhibitors of Mitochondrial Division or Activators of Mitochondrial Fusion; S. cerevisiae fusion-defective mutant growth rescue, CellTiterGlo 48 h; 320,000 compounds, 0.23% hits; Potency, µM (top dose mostly 46.1 µM), inactives show at the highest dose growth rescue (activation), hits mostly activators; note: % of control where 0% means no effect; nearly all actives have a fitted effect of over 45% in size
#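 Growth-rescue viability read-out: after 48 h at the non-permissive 37C in glycerol/ethanol YPEG, yeast mitochondrial fusion mutants are measured by CellTiterGlo luminescence; compounds (23 nl pinned per well) restoring growth score as division inhibitors or fusion activators.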
# GLS inh – qHTS for Inhibitors of Glutaminase (GLS); 410,000 compounds, 0.21% hits; GLS enzymatic activity, qHTS titration; Glutaminase kidney isoform, mitochondrial (Homo sapiens), O94925; Potency, µM (top dose mostly 45.5 µM), inactives show top-dose activity change, negative = inhibition, hits mostly inhibitors; note: % is set by controls: 0 for no effect and ±100 for the full control effect
#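 hKGA in 45 mM KH2PO4 (pH 8.2), 0.02% Tween-20 with compound, then 1mM L-Glutamine (stock as added) plus glutamate oxidase/HRP/Amplex red coupling mix. Fluorescence read initially and after 30 min at RT; signal change reflects glutamate formation.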
# VDR inh – Inhibitors of the vitamin D receptor (VDR): qHTS; Vitamin D3 receptor (Homo sapiens), P11473; VDR-SRC2-3 peptide fluorescence polarization, 2 h; Potency, µM, without a hit: max response, negative = inhibition, usual class: inhibitors; 400,000 compounds, 0.93% hits; note: % is set by controls: 0 for no effect and ±100 for the full control effect
#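 The screen uses fluorescence polarization to detect compounds that interfere with recruitment of the SRC2-3 coactivator peptide to VDR; plates are read after 2 h at room temperature.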
# TbPYK inh – qHTS of Trypanosoma Brucei Inhibitors: Confirmatory Assay for Cherry-picked Compounds. shares compounds with PLK1 PBD inh. recombinant TbPYK, Kinase-Glo ATP luminescence. Potency, µM (titrated, usually from 76.9 µM), for inactives: top-dose activity change, negative = inhibition, actives largely listed as inhibitors. 890 compounds, 67% hits; note: % is set by controls: 0 for no effect and ±100 for the full control effect; nearly all actives have a fitted effect of over 70% in size
# TbPYK ADP-Glo – qHTS of Trypanosoma Brucei Inhibitors: Orthogonal Assay for Cherry-picked Compounds; recombinant TbPYK, ADP-Glo luminescence, 60 min; Potency, µM (top dose mostly 76.9 µM), without a hit: at the top dose activity change, negative = inhibition, actives largely listed as inhibitors; AID 720584, 2013; 890 compounds, 62% hits; shares compounds with PLK1 PBD inh; note: % is set by controls: 0 for no effect and ±100 for the full control effect; nearly all actives have a fitted effect of over 75% in size
# * hit, by the source's call; ? = inconclusive; · = no result given; [ ] = remark or other dose. Calls come from the whole dose curve; as a rule, active = well fitted curve in the direction sought with a large enough effect; inconclusive = small, poorly fitted or top-dose-only effect, or another doubt; inactive = no such curve, though single readings can be large; an effect the other way counts as inactive or inconclusive. Potency is the fitted concentration of half-maximal effect.
SMILES,PKM2 activator,KAT2A inh,PLK1 PBD inh,Mito fusion yeast,GLS inh,VDR inh,TbPYK inh,TbPYK ADP-Glo
C[C@@H](NC(=O)[C@@H](N)Cc1ccc(O)cc1)C(=O)NCC(=O)N(C)[C@@H](Cc1ccccc1)C(=O)NCCO,·,-1%,·,·,·,13%,·,·
CCCCCCCCCCCCCC(=O)O[C@@H]1[C@@H](C)[C@@]2(O)[C@H](C=C(CO)C[C@]3(O)C(=O)C(C)=C[C@@H]23)[C@@H]2C(C)(C)C12OC(C)=O (some centres undefined),·,-19%,·,·,·,-3%,·,·
CCOP(=O)(C1=C(O)C(=O)C(C(C)(C)C)=CC1=O)c1ccccc1 (centres undefined),23%,-7%,?,-3%,28%,?,?,?
C[N+]12CCC(CC1)C(=C(c1ccccc1)c1ccccc1)C2,-17%,-4%,-16%,4%,8%,-1%,25µM*,40µM*
O=c1[nH]c(=S)n(Cc2ccco2)c(O)c1C=NCc1cccs1,-1%,-9%[0.501 µM],-26%,2%,15%,1%,?,-29%
Nc1c(Cl)c(Cl)c(Cl)c(Cl)c1Cl,·,·,·,·,0%[99.4 µM],·,·,·
CCN(CC)c1nc2c(C)cccn2c(=O)c1C=C1C(=O)NC(=O)NC1=O,-4%,-7%,-16%,2%,11%,9%,·,·
CCOP(=O)(OCC)C(Cc1ccccc1)NC(C)=O (centres undefined),0%,-1%,1%,-2%,-7%,-1%,·,·
Cc1cc(N2CCCCC2)ccc1C=C1C(=O)N(C)C(=S)N(C)C1=O,21%,-21%,3.4µM*,1%,-13%,?,20µM*,?
O=C1NC(=O)C(=Cc2cccc(OCCOc3ccccc3)c2)C(=O)N1,·,-2%,2.7µM*,2%,?,?,?,?
NC1CCc2cc(O)c(O)cc2C1 (centres undefined),·,-14%,1%,-5%,?,-7%,-95%,28µM*
CCOC(=O)[C@]12Cc3ccccc3[C@H]1N(C(C)C)C(=O)c1ccccc12,·,·,?,·,0%,·,22µM*,32µM*
CCc1c(C)nc(N)nc1N1N=C1SCC(=O)OC,4%,-6%,-8%,-3%,-10%,-7%,·,·
CCN(CC)c1ccc(C=C2C(=O)NC(=S)NC2=O)cc1,23%,-22%,2.7µM*,-7%,?,?,16µM*,14µM*
O=C(CN1CCOCC1)c1ccc2cc[nH]c2c1,14%,-2%,-15%,0%,-7%,-4%,·,·
CC1(C)N(O)C(c2ccc(C(=O)O)cc2)=[N+]([O-])C1(C)C,·,-10%,·,·,·,?,·,·
CC(N)(COP(=O)(O)Oc1ccccc1)C(=O)O (centres undefined),·,-5%,·,·,·,23%,·,·
